Assay results from PubChem BioAssay AID2314 (National Center for Advancing Translational Sciences (NCATS), 2010).
The campaign covered roughly 300,000 compounds. About 37,000 (12%) were called active. The full list was thinned out, with actives kept by preference. Unmarked numbers belong to inactive results. Rule as the data show it: active = max response mostly above about 13% (no sharp cut-off); inactive = mostly below about 14%.

experiment: Cycloheximide Counterscreen for Small Molecule Inhibitors of Shiga Toxin; details: cell reporter, cycloheximide protein synthesis inhibition counterscreen; active compounds read high; also: read at 38.3 µM for the half of the compounds with a filed dose; 0% is about no effect

In order of rising max response:
1. CCOCCCNC(=O)C(NC(=O)c1ccc(=O)[nH]c1)c1ccc(C)cc1 (stereo unspecified)  -5.76%
2. COc1ccc(NC(=O)c2cccc(Cl)c2)c[n+]1[O-]  -3.34%
3. Cc1ccc(SCCC(=O)NCc2ccccn2)cc1  -2.86%
4. CCOc1cc(C(C(=O)NCC2CCCO2)N(C(=O)Cn2nnc3ccccc32)c2cccc(OC)c2)ccc1O (stereo unspecified)  -2.76%
5. Cc1nn(Cc2ccc(Cl)cc2)c(Cl)c1/C=N/NC(=O)c1cccnc1  -2.03%
6. CCOC(=O)N1CCN(Cc2nnc(-c3ccccc3Cl)o2)CC1  -1.64%
7. COc1ccccc1CNS(=O)(=O)CC12CCC(CC1=O)C2(C)C (stereo unspecified)  -1.52%
8. C=CCNC(=S)NNc1ncnc2sc3c(c12)CC(C)(C)OC3  -1.51%
9. COCCCNC(=O)[C@H]1N2C(=O)c3ccccc3C2SC1(C)C (stereo partly specified)  -1.51%
10. Cc1cc(=O)oc2cc(OCC(=O)N3CCN(c4ccc(F)cc4)CC3)c(Cl)cc12  -1.36%
11. CC(C)(C)OC(=O)CNC(=O)c1[nH]cnc1C(=O)N[C@@H](Cc1ccccc1)C(=O)OCc1ccccc1  -1.14%
12. CCc1cccc2c(=O)c(C(=O)NCCCOC)c[nH]c12  -0.768%
13. Cc1nn(Cc2ccc(Cl)cc2)c(Cl)c1/C=N/NC(=O)CNc1ccccc1F  -0.244%
14. CC1CCc2c(sc(NC(=O)c3ccc(Cn4cc(Br)cn4)o3)c2C(N)=O)C1 (stereo unspecified)  0.185%
15. N/C(=N\S(=O)(=O)c1cc(C(F)(F)F)cc(C(F)(F)F)c1)c1cccs1  0.609%
16. Cc1ccc(SCCC(=O)NC(C(C)C)C(C)C)cc1  1.28%
17. Cc1cc(C)n2nc(SCC(=O)NC(=O)NCc3ccco3)nc2n1  3.86%
18. O=C(N/N=C/c1ccc(OCC2COCCO2)cc1)c1ccc(Br)cc1 (stereo unspecified)  3.9%
19. Cc1c(Cl)c([N+](=O)[O-])nn1Cc1ccc(C(=O)N/N=C\c2cc(Cl)ccc2O)o1  9.36%
20. C/C(=N\N(C)C)c1ccc(OCCOc2ccc([N+](=O)[O-])cc2)cc1  10.2%
21. O=C(N/N=C/c1ccc2c(c1)OCO2)c1ccc(Cn2cc([N+](=O)[O-])cn2)o1  12.3%

For `CN(C)c1ccc(/C=N/NC(=O)c2ccc(Cn3cc(Br)cn3)o2)cc1`, the max response was 56.4% (active).
For `O=C(N/N=C\c1ccc(Br)cc1)c1ccc(Cn2cccn2)o1`, the max response was 19.8% (active).
In the case of `CCn1nc(C)c(/C=N/NC(=O)Cc2ccc(Cl)cc2)c1C`, the max response was 27.9% (active).
For `Cc1ccc(SCCSc2ncccn2)cc1`, the max response was 44.5% (active).
With `CCOCCCNC(=O)c1c[nH]c2cc(C)ccc2c1=O` the max response was 15.4% (active).
